Source: PubChem
TbPYK inhibitor: inhibitors of Trypanosoma brucei pyruvate kinase; Q57TT1; TbPYK enzyme, Kinase-Glo Plus ATP luminescence, 45 min; Potency, µM (series often up to 76.8 µM), hits mostly inhibitors; 0.12% of 410,000 active; AID 624173; further: nearly all actives have a fitted effect of over 50% in size
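Enzyme and substrate buffer are dispensed first and compound is pin-transferred. ADP at 130 uM final then starts the reaction, which runs 45 min at room temperature. Detection reagent is added for 10 min before luminescence is imaged.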
Giardia FBPA inh: blocks Giardia fructose-bisphosphate aldolase activity; 0.71% of 290,000 active; Potency, µM (doses to about 59.6 µM), usual class: inhibitors; AID 2451; A8B2U2; purified Giardia FBPA; further: nearly all actives have a fitted effect of over 55% in size
Target sequence (A8B2U2 whole entry, looked up): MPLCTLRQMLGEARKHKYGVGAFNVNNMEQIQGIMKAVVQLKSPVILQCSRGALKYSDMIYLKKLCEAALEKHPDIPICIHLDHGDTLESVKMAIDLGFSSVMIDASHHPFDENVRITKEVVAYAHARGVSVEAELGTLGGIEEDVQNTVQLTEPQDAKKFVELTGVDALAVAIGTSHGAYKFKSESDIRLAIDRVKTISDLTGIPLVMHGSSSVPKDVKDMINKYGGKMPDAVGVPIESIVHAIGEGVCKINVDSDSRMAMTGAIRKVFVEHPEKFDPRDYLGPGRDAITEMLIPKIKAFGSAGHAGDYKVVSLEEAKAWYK
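Giardia FBPA (40 nM reagent) was preincubated 10 min at RT with compound (up to 57.5 uM final), then substrate plus GAPDH/TPI/NAD/arsenate coupling system with diaphorase/resazurin was added; resorufin fluorescence (525/598 nm) was read after 20 min.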
RE007 growth inh: less growth of the S. pombe RE007 Vpr strain. Potency, µM (top dose mostly 92.2 µM), usual class: inhibitors. 0.21% of 360,000 active. S. pombe RE007 Vpr strain, BacTiter-Glo ATP luminescence, 24 h; active means well fitted falling curve with a large enough effect; inconclusive means small, poorly fitted or top-dose-only effect; inactive means no such curve, though single readings can be large or run the other way; further: nearly all actives have a fitted effect of over 50% in size
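Fission yeast strain RE007, carrying one chromosomally integrated HIV-1 vpr copy, was seeded at OD 0.01 in PMG+AL medium with 23 nL pinned compound. After 24 h at 30 °C and 99% humidity, viability was read by BacTiter-Glo luminescence.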
CHX counter: counter-screen for Shiga toxin inhibitors: cycloheximide protein synthesis inhibition. cell reporter, cycloheximide protein synthesis inhibition counterscreen. max response, %. 12% of 300,000 active. AID 2314; in the data active means max response mostly above about 13%, no sharp cut-off; inactive means mostly below about 14%; further: read at 38.3 µM for the half of the compounds with a filed dose
Shiga toxin inh: inhibitors of Shiga toxin in Vero cells; Vero cells, Shiga toxin protein synthesis inhibition reporter; inhibition, % at 38.7 µM; 9.2% of 290,000 active; in the data active means inhibition mostly above about 28%, no sharp cut-off; inactive means mostly below about 43%
LmPK inhibitor: blocks Leishmania mexicana pyruvate kinase activity; Q27686; purified LmPK, Kinase-Glo ATP luminescence, 1 h; Potency, µM (doses to about 57.5 µM), usual class: inhibitors; 0.37% of 290,000 active
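Kinase-Glo luminescence read after 1 h RT reaction of 0.1 nM LmPK with 0.5 mM PEP and 0.1 mM ADP. Activity scaled between uninhibited and enzyme-free controls.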
Each line names hits and unclear results; the compound was inactive in the other large screens. Shown is part of a subset that was picked to be rich in hits. Unless noted, the call rests on the fitted dose curve; in most records, active means well fitted curve in the direction sought with a large enough effect; inconclusive means small, poorly fitted or top-dose-only effect, or another doubt; inactive means no such curve, though single readings can be large; an effect the other way counts as inactive or inconclusive.

Fc1ccc(CNc2ccccn2)cc1	RE007 growth inh inconclusive, CHX counter 20, Shiga toxin inh 26
Nc1cccn2c(-c3ccc(Cl)cc3)cnc12	Giardia FBPA inh inconclusive, CHX counter 47, Shiga toxin inh 197
O=C(Nc1cccc(F)c1)c1ccco1	CHX counter 29, Shiga toxin inh 42
O=C(OCc1ccccc1Cl)c1ccc(-c2nnn(Cc3ccc(F)cc3)n2)cc1	none (no result: Giardia FBPA inh, RE007 growth inh, CHX counter, Shiga toxin inh, LmPK inhibitor)
COCC1CCN(C(=O)c2cc(COc3ccc4c(c3)CCCC4)on2)C1 (configuration not stated)	none (no result: Giardia FBPA inh)
COc1cccc(C=Nc2ccccc2C(=O)Nc2nccs2)c1OC	none
O=C(CSc1nc2c([nH]c3ccccc32)c(=O)n1-c1cccc(Cl)c1)N1CCCC1	none (no result: Giardia FBPA inh, RE007 growth inh, CHX counter, Shiga toxin inh, LmPK inhibitor)
NC(C(=O)O)c1nn[nH]n1 (configuration not stated)	none (no result: TbPYK inhibitor, RE007 growth inh, LmPK inhibitor)
CC(C)(C)OC(=O)N1CCCC1C(=O)NC1COC2CC(n3ccc(=O)[nH]c3=O)OC12 (configuration not stated)	none (no result: TbPYK inhibitor, RE007 growth inh, LmPK inhibitor)
CCN(CC)C(=O)CSC(=Nc1ccccc1F)NC#N	CHX counter 21.7, Shiga toxin inh 73.2
CCOc1ccccc1NC(=O)C(Cc1ccccc1)NS(=O)(=O)c1ccc(Br)s1 (configuration not stated)	none (no result: Giardia FBPA inh, RE007 growth inh, CHX counter, Shiga toxin inh, LmPK inhibitor)
COc1cccc(CNC(=O)CCS(=O)(=O)c2cc3c4c(c2)CCN4C(=O)CC3)c1	none (no result: Giardia FBPA inh, RE007 growth inh, CHX counter, Shiga toxin inh, LmPK inhibitor)
CCS(=O)(=O)N1CCN(c2nc(-c3ccccc3)cs2)CC1	CHX counter 18.4
CCOc1ccc2nc(N3CCCC(C(=O)NCc4ccc(OC)cc4)C3)sc2c1 (configuration not stated)	none (no result: Giardia FBPA inh, RE007 growth inh, CHX counter, Shiga toxin inh, LmPK inhibitor)
CCOC(=O)C(=O)Nc1ccc(OCc2ccccc2)cc1	none
C/C(Cn1cnc([N+](=O)[O-])n1)=N\NC(=O)c1ccc(Br)cc1	CHX counter 18, Shiga toxin inh 44
COC(=O)c1ccc(NC(=O)C(=O)N2CCCC2)cc1	Shiga toxin inh 76
COc1ccc(C2=NS(=O)(=O)N(C)C(C(=O)Nc3ccc(OC(F)(F)F)cc3)=C2)cc1	none (no result: Giardia FBPA inh, RE007 growth inh, CHX counter, Shiga toxin inh, LmPK inhibitor)
COc1ccc(/C=C(\C#N)C(=O)Nc2ccccn2)cc1	CHX counter 21
O=C(NCc1ccccc1F)C1CCN(Cc2cc3ccccc3n2Cc2cccc(Cl)c2)CC1	none (no result: Giardia FBPA inh, RE007 growth inh, CHX counter, Shiga toxin inh, LmPK inhibitor)
O=C(c1cc2ccccc2oc1=O)N(Cc1ccccc1F)C1CCS(=O)(=O)C1 (configuration not stated)	CHX counter 31, Shiga toxin inh 60
CC(c1ccco1)N(C(=O)COc1ccc(Cl)cc1Cl)c1ccccn1 (configuration not stated)	CHX counter 53, Shiga toxin inh 126
COc1cc(/C=C/c2nc3cc(Cl)ccc3c(=O)n2-c2cccc(C(F)(F)F)c2)cc(OC)c1OC	none (no result: Giardia FBPA inh, RE007 growth inh, CHX counter, Shiga toxin inh, LmPK inhibitor)
COc1cccc(-c2nc(-c3cccs3)no2)c1	CHX counter 43, Shiga toxin inh 57
O=C(Nc1ccc2ccccc2c1)c1cccnc1	CHX counter 46.7, Shiga toxin inh active
Cc1ccc(O)c(NC(=O)c2cc(-c3ccccc3)on2)c1	CHX counter 66 (no result: Shiga toxin inh)
COc1ccccc1/C=C/C=C1\Oc2c(ccc(O)c2CN(C)C)C1=O	CHX counter 13
Nc1nc(CSC(=S)N2CCCCC2)nc(Nc2ccccc2)n1	CHX counter 40, Shiga toxin inh 87
CN1[C@@H]2CC(OC(=O)[C@@H](CO)c3ccccc3)C[C@@H]1[C@H]1O[C@H]12 (some centres not stated)	none (no result: Giardia FBPA inh, RE007 growth inh, CHX counter, Shiga toxin inh, LmPK inhibitor)
COc1ccccc1NC(=O)CSc1nnc(CCNC(=O)c2ccc(C)cc2)n1C	CHX counter 15
COc1cccc2c1OC(=O)CC2c1ccccc1C (configuration not stated)	none (no result: TbPYK inhibitor, RE007 growth inh, LmPK inhibitor)
C[C@@H](NC(=O)[C@@H]1Cc2ccccc2CN1)C(=O)NC1CCCCC1	none (no result: Giardia FBPA inh)
Cc1ccc(N2CCN(C(=S)c3ccc(N(C)C)cc3)CC2)cc1	CHX counter 59, Shiga toxin inh active
COc1ccc(OC)c2sc(N3CCc4ccccc4C3)nc12	none
CC(=O)Nc1ccc(Nc2ccc3cc(S(=O)(=O)N4CCCCC4)ccc3n2)cc1	none (no result: Giardia FBPA inh, RE007 growth inh, CHX counter, Shiga toxin inh, LmPK inhibitor)
Nc1c(-c2n[nH]c(=S)n2-c2ccc(Cl)cc2Cl)cnn1-c1ccccc1	none
CCOC(=O)C(=O)Nc1ccccc1C(=O)NCc1ccccc1	CHX counter 33, Shiga toxin inh 85
